Assay results: ChEMBL document CHEMBL4513216, “Probing the Open Global Health Chemical Diversity Library for Multistage-Active Starting Points for Next-Generation Antimalarials” (ACS Infect Dis, 2020)
In all, about 68,000 compounds went through this assay and about 2,700 (4%) showed an effect of 50% or more. Only a selection was taken, and strong results are over-represented in it overall.

test system: Plasmodium berghei; test: Screen against P. berghei liver stage (PbLuc), transformed with Luciferase, at 2uM; type: functional, HepG2; conditions: tested at 2 uM

Row | Compound | INHIBITION
1 | c1cnn(CC2CN(Cc3noc(C4CC4)n3)CCO2)c1 (stereo not drawn) | -28.51%
2 | O=C(NCC1CCS(=O)(=O)C1)c1ccco1 (stereo not drawn) | 69.48%
3 | Cc1ccccc1-c1cc(C(=O)NCCN2CCCS2(=O)=O)[nH]n1 | 36.65%
4 | Cc1cc(C(=O)N2CCN(C(=O)CC(C)C)[C@@H]3CS(=O)(=O)C[C@@H]32)no1 | -57.02%
5 | COc1ccc(C[C@H]2CN(C(=O)c3cc(C)no3)CC[C@H]2OC)cc1 | 51.26%
6 | COc1ccccc1C1CCN(c2ccc3cc[nH]c3n2)CC1 | 76.27%
7 | CCOC(=O)N1CCC(C(=O)Nc2nnc(C(F)(F)F)[nH]2)CC1 | -22.24%
8 | Cc1cc(CNc2ccc3nc(C4CC4)sc3c2)no1 | 53.63%
9 | CCN(Cc1noc(C2CCC2)n1)C(=O)c1cnc2ccccc2c1 | 19.53%
10 | CN(CCCNC(=O)c1ccccc1F)CC(F)(F)F | 66.74%
11 | Cc1ccc(OCC(=O)N2CCOCC(O)(CN3CCCC3)C2)cc1C (stereo not drawn) | 5.47%
12 | Cc1nc(N2CCCC2)nc2c1CCN(C(=O)NC1CCCC1)CC2 | 40.28%
13 | O=C(CN1C=Nc2ccccc2S1(=O)=O)NC1CCCCC1 | -4.97%
14 | COCC(=O)N1CCCCC1c1ccnc(Nc2ncc(C)s2)n1 (stereo not drawn) | 60.74%
15 | CCN(Cc1ccoc1)C(=O)NC1CCN(C(=O)OC(C)(C)C)C1 (stereo not drawn) | 7.93%
16 | COCCN1C(=O)CCC12CCC(NCc1cccnc1OC)CC2 (stereo not drawn) | 12.95%
17 | O=C(c1ccc2cc[nH]c2c1)N1CCC(Nc2cccnn2)CC1 | -16.42%
18 | CN1C(=O)CCCC12CCCN(C(=O)c1cc(F)cc(F)c1)C2 (stereo not drawn) | 12.83%
19 | CCS(=O)(=O)N1CCc2c(CN(C)Cc3ccco3)cncc2C1 | -21.1%
20 | CC(CNC(=O)NCc1ccsc1)CC1(C)OCCO1 (stereo not drawn) | -35.5%
21 | CCOCC1CN(C(=O)c2ccco2)Cc2cnn(CC)c21 (stereo not drawn) | 16.87%
22 | O=C(O)c1cc(-c2cccs2)nc2c(Br)cnn12 | -11.83%
23 | O=C(Nc1ccc2c(c1)OCO2)Nc1cnn(C2CCOCC2)c1 | -59%
24 | CNC(=O)c1cc2c(nc1NCC1CC1)CCN(CC1CC1)CC2 | 11.18%
25 | COC1COC2(CCN(Cc3ccc4c(c3)OCO4)CC2)C1 (stereo not drawn) | 22.16%
26 | CC(=O)N[C@H]1CCN(C(=O)c2cc(Cn3cnc4ccccc43)[nH]n2)C1 | 60.71%

Row | Compound | INHIBITION
27 | Cc1cc(CN2CCC(N(C)Cc3noc(C4CC4)n3)C2)no1 (stereo not drawn) | -17.31%
28 | Cc1cc(CN2C[C@@H]3COC[C@]3(COCc3csc(C)n3)C2)no1 | 1.74%
29 | Cc1cc(CN2CCC(CNS(=O)(=O)c3ccc(Br)s3)CC2)c(C)o1 | 23.96%
30 | O=C1C(NS(=O)(=O)c2ccc(F)cc2)CCN1Cc1ccccc1 (stereo not drawn) | 38.76%
31 | CC(C(=O)N1CCc2sccc2C1)N1CCC(S(N)(=O)=O)CC1 (stereo not drawn) | 44.37%
32 | CCN(CC)c1ccc(NS(=O)(=O)c2cnn(C(C)C)c2)cn1 | 3.17%
33 | CCOCC(O)CN1CCN(C(=O)c2cc(Cl)ccc2F)CC1 (stereo not drawn) | 15.08%
34 | COC(C)(C)C(=O)N1Cc2cnc(C(C)(C)C)nc2C1 | -82.18%
35 | CCc1c(C)nc2cc(C3CCN(Cc4cccc(F)c4)C3)nn2c1O (stereo not drawn) | 65.74%
36 | CC(C)Oc1cccc(C(=O)C2CCCN(C(=O)c3cncs3)C2)c1 (stereo not drawn) | 30.07%
37 | CCn1cc(CN2C[C@@H]3CC[C@H]2CN(C(=O)c2ccncc2)C3)cn1 | -23.16%
38 | OCc1c(Cl)ncn1-c1ccc(F)cc1 | 22.43%
39 | CS(=O)(=O)N1CCN2C(=O)N(C3CCOCC3)C[C@H]2C1 | 35.89%
40 | CCc1ccc(-c2c(C)c(-c3cnn(C)c3)nc(N)c2C#N)o1 | 49.25%
41 | Cc1ccn(CC(=O)NCCCOc2ccccc2F)c(=O)c1 | 15.2%
42 | CC(=O)NCCCSC1CCCN(c2ccccc2F)C1=O (stereo not drawn) | 9.13%
43 | CCN1C[C@@H]2[C@@H](OC)CCN(C(=O)c3cc(C)nn3CC)[C@@H]2C1 | 66.46%
44 | CN(Cc1cc2n(n1)CCCN(C(=O)N1CCCC1)C2)Cc1nccs1 | -10.4%
45 | COCCC1(CO)CCCN(Cc2ccncc2)C1 (stereo not drawn) | 10.53%
46 | CCCn1cc(-c2cc(-c3cnc(OC)nc3)c(C#N)c(N)n2)c(C)n1 | 38.61%
47 | CC(O)c1cccc(OCc2ccon2)c1 (stereo not drawn) | 46.28%
48 | CC(C)c1nn(C)c(N(C)C)c1CNCc1ccc(N(C)C)nc1 | -4.43%
49 | CCc1ccc(CN(C)Cc2nc(-c3cnccn3)no2)nc1 | -16.76%
50 | CN(Cc1ccc(-n2cccn2)cc1)c1nc(N)nc2c1CCNCC2 | 18.01%
51 | O=C(c1ccco1)N1C2CCC(O)(CC2)C1CO (stereo not drawn) | 3.38%
52 | CC(O)CN1CCC(CNCc2ccc(C(N)=O)cc2)CC1 (stereo not drawn) | -63.41%

Row | Compound | INHIBITION
53 | Cc1cc(N2CCCC2(C)c2nc(C)cc(C(=O)N(C)C)n2)ncn1 (stereo not drawn) | -27.61%
54 | Cn1cc(CNC2CCc3ncnn3C2)c(-c2ccncc2)n1 (stereo not drawn) | 49.88%
55 | O=c1[nH]c2nc(NCC3CCCO3)ncc2c(=O)n1-c1ccc(F)cc1 (stereo not drawn) | 24.34%
56 | O=C1Nc2ccccc2C12CCN(Cc1nccs1)CC2 | 21.61%
57 | CN(C)c1cc(CNC(=O)c2cc(Cl)ccn2)ccn1 | 49.01%
58 | O=C(NCCc1cccs1)N1CCCC1CCCO (stereo not drawn) | 8.03%
59 | COC(=O)CNC(=O)c1sccc1N(C)S(=O)(=O)c1ccc(Cl)cc1 | 3.38%
60 | CC(C)(NCCOc1ccc(CC#N)cc1)c1nccs1 | 56.89%
61 | Cc1oc(-c2nc(C#N)c(NC(C)C)o2)cc1S(=O)(=O)N1CCCCC1 | 28.39%
62 | NC(=O)CN1CCC(C(=O)NCc2nc(-c3ccc(F)cc3)cs2)CC1 | 14.19%
63 | CCn1cnnc1C1CCN(C(=O)c2cccc(C)c2C)CC1 | 1.02%
64 | CCC(=O)NCc1cc(C2CC2)n(C2CCCC2)n1 | 50.7%
65 | Cn1cc(N2CC3(COCCN(Cc4nccs4)C3)OCC2=O)cn1 (stereo not drawn) | 6.8%
66 | CCc1nccn1C1CCCN(C(=O)c2cnn3ccc(C)nc23)C1 (stereo not drawn) | -14.3%
67 | CC(C#N)NS(=O)(=O)c1cccc(C(C)C)c1 (stereo not drawn) | 69.67%
68 | NCCn1nc(C2CCN(Cc3ccccc3)C2)c2nccnc21 (stereo not drawn) | 8.26%
69 | CC(C)NS(=O)(=O)c1cc(C(=O)O)cc(-c2ccc(CN(C)C)cc2)c1 | 15.42%
70 | COc1ccc(OC)c(CN2CCC(c3cc(O)nc(C)n3)C2)c1 (stereo not drawn) | -111.32%
71 | CS(=O)(=O)CCC(=O)N1CCC2(CCCN(C3CCOCC3)C2=O)C1 (stereo not drawn) | -11.19%
72 | O=C(CCCn1cncn1)N1CCC2(CCCNC2=O)C1 (stereo not drawn) | 43.1%
73 | Cc1cnn(CC2CCCCN2CC(=O)Nc2nncs2)c1 (stereo not drawn) | 23.65%
74 | CC(c1nc(C(C)(C)C)no1)N1CCC(N2CCCC2)CC1 (stereo not drawn) | 4.52%
75 | COCCC1COC2(CCN(C(=O)c3cccnc3)CC2)C1 (stereo not drawn) | 1.81%
76 | O=C(N1CCCCC1)N1CCN(c2ccc(Cl)nn2)C(=O)C1 | 34.52%
77 | Cc1cccc2nc(CN3CCCC3Cn3cncn3)cn12 (stereo not drawn) | 78.28%
78 | CCc1ncc(C(=O)NCC2CCN(Cc3ccncc3)CC2)cn1 | -6.29%

Row | Compound | INHIBITION
79 | Cc1cnc(CNC(=O)[C@@]23CCO[C@@H]2CCN(c2ncccn2)C3)cn1 | 4.08%
80 | Clc1ccccc1-c1nnc(CNCCn2cccn2)o1 | 49.35%
81 | COc1cc(C(=O)N2CCCC2CC(=O)c2cnn(C)c2)ccc1F (stereo not drawn) | 64.2%
82 | Cc1nn(-c2ccccc2)c(C)c1CN1CCNCC1 | 1.79%
83 | O=C(Cc1ccccc1)C1CCCN(Cc2cncn2C2CCCC2)C1 (stereo not drawn) | 19.75%
84 | CC(NC(=O)c1ccsc1)c1ccc2c(c1)NC(=O)CO2 (stereo not drawn) | -34.61%
85 | COc1ccc(-c2csc(-c3cccc(C(=O)O)c3)n2)cc1OC | -60.47%
86 | COCCc1noc(CNC(C)(CO)C2CCCCC2)n1 (stereo not drawn) | 65.79%
87 | Cc1cc(C)n(CC2CCCN2C(=O)c2cccnc2N(C)C)n1 (stereo not drawn) | 56.02%
88 | Cc1noc(C)c1CN1CCc2ncnc(-c3ccoc3)c2CC1 | -15.88%
89 | CCC(=O)N1CCC2(CC1)CC(N1CCOCC1)c1cc(C)ccc12 (stereo not drawn) | 48.17%
90 | C=C(C)COc1cccc(CN(CC)Cc2noc(C)n2)c1 | 36.28%
91 | COC(=O)[C@H]1CN(C(C)=O)CCN1C(C)=O | 56.21%
92 | O=C(NC[C@]1(O)CCN(Cc2ccsc2)C[C@H]1O)c1c[nH]cn1 | 69.45%
93 | CNCC[C@H]1CC(C)(C)Oc2ccc(C)cc21 | -7.01%
94 | Cc1cc(CNC(=O)CC2CN(C(=O)OC(C)(C)C)C2)ccc1F | 21.97%
95 | CCn1nc(C)c(NC(=O)CN2CCC(c3ccccc3Cl)C2)c1C (stereo not drawn) | 50.9%
96 | CCc1cnc(CN(C(C)=O)C2CCN(CCc3ccncc3)C2)o1 (stereo not drawn) | 17.31%
97 | CS(=O)(=O)N1CCCC1c1cccc(Nc2nccs2)n1 (stereo not drawn) | 69.91%
98 | Cc1ccc(Oc2c(F)cccc2OC[C@@H](N)CC(C)C)cc1 | 16.01%
99 | Cc1cc(NC(=O)NC2CCN(C(C)C)CC2)c2ncccc2c1 | -40.76%
100 | CC(C)NC(=O)CC1COC2(CCN(Cc3ccco3)CC2)C1 (stereo not drawn) | 43.58%
101 | CNC(=O)COc1cccc(CNC(=O)c2c(C)noc2C(C)C)c1 | 74.35%
102 | O=C(C1CCC2(CCN(c3nncs3)CC2)CO1)N1CCCC1 (stereo not drawn) | -38.48%
103 | COC(=O)c1cnc2c(c(C)nn2C)c1OC | -8.44%
